# Compounds with a hit are over-represented: about 3.1% of the library has one in this group of screens.
# EP2 antag = blocks the human prostaglandin E2 receptor EP2 | C6 glioma cells expressing human EP2, cAMP TR-FRET; cells stimulated with saturating PGE2 | inhibition, % at 25 µM | hit rate 0.52% among 260,000 | AID 1422;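 active = percent inhibition above 40 after rounding to a whole number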;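 also: rat C6 glioma host cells with rolipram phosphodiesterase inhibitor present; the protocol text gives 20 µM as final concentration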
# Target sequence (P43116 whole entry, looked up): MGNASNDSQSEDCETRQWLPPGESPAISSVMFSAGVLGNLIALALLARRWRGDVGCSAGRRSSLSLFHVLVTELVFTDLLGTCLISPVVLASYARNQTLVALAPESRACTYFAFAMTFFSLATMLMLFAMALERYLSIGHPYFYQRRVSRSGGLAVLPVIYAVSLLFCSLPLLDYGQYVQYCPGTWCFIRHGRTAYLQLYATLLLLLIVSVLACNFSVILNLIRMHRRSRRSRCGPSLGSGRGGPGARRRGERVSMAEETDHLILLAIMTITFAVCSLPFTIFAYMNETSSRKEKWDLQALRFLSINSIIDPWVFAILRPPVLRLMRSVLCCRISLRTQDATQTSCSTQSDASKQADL
# KCC2 mod = modulators of human KCC2 chloride dependent transport. hit rate 2.2% among 190,000. Q9H2X9. KCC2 cells, thallium flux FluoZin-2 fluorescence. B-score of Tl+ flux slope (higher = more flux/activation; lower = inhibition) at 10 µM. AID 1456;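 active = thallium flux slope and its plate-corrected score both differing from the plate sample mean at a set confidence after two filtering rounds, in either direction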;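 also: slope of fluorescence scaled to starting intensity during 10 to 20 s after thallium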
# S1P3 antag = antagonists of human S1P3 receptor. Q99500. CHO S1P3 NFAT-BLA reporter, FRET fluorescence, antagonist mode. inhibition, % at 4.98 µM. hit rate 0.27% among 170,000;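 active = inhibition above the plate cutoff, the mean inhibition of test wells on that plate plus 3 SD, cut at about 28% in these data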;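 also: cells challenged with S1P at its EC80 of 0.8 µM; blue over green emission ratio from cleaved BLA substrate after 4 h stimulation; 0% = S1P-stimulated wells and 100% = unstimulated DMSO-only wells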
# Target sequence (Q99500 whole entry, looked up): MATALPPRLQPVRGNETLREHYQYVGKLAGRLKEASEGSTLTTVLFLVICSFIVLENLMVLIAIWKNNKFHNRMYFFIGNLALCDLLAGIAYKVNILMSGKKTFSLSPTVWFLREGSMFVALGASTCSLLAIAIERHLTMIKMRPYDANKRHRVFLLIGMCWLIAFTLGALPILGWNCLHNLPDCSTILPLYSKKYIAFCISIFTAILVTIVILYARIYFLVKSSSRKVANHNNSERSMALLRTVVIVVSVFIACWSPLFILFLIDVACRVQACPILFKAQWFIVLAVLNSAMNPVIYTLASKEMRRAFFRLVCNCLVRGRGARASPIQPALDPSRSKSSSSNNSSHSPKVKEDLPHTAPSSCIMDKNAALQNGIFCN
# EP2 mod = EP2 receptor (human) modulation; EP2-expressing cells, cAMP HTRF FRET, PGE2 co-stimulation; hit rate 0.83% among 260,000; induction, % at 25 µM;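 active = compounds whose cAMP rise, as percent of the full-agonist control response, exceeds 60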;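 also: rat C6 glioma line stably carrying human EP2 under a CMV promoter; the protocol text gives 20 µM as final concentration; 100% = response of wells given 1 µM PGE2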
# KCC2 secondary = KCC2 (human) modulation, secondary assay | shares compounds with KCC2 mod | HEK293-KCC2, thallium flux, FluoZin2 fluorescence; stronger effect = higher value | normalised thallium flux (F/F0 slope) at 10 µM | hit rate 15% among 3,700;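 active = thallium flux slope above the same plate's solvent-only control mean plus 3 SD; inconclusive = the two replicate wells disagree; inactive = no significant difference from solvent-only control wells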
# KCC2 bumet counter = thallium flux despite bumetanide block in KCC2 cells, secondary assay 3 | HEK293-KCC2 + bumetanide/ouabain, thallium flux FluoZin2; stronger effect = higher value | shares compounds with KCC2 mod | hit rate 49% among 3,700 | normalized thallium flux at 10 µM;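 active = thallium entry rate above the same plate's blocked-transporter control wells by more than 3 SD; inconclusive = the two repeat wells disagree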;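 also: raw slope of fluorescence over initial fluorescence between 10 and 20 s after thallium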
# KCC2 secondary2 = confirmation of human KCC2 transport modulators | AID 1715 | hit rate 23% among 3,700 | normalized thallium flux at 10 µM | HEK293-KCC2, thallium flux FluoZin2 fluorescence; actives lie on both sides; F/F0 rise rate, 10–20 s post-thallium | shares compounds with KCC2 mod;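 active = thallium flux slope more than 3 SD above or below the plate's solvent-only control mean, mostly below; inconclusive = the two repeat wells disagreed; inactive = no significant shift from solvent-only controls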;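 also: raw slope with 0.1% DMSO as baseline and bumetanide as block control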
# HEK counter1 = counter-screen for KCC2 modulators: effect in parental HEK293 cells. thallium flux FluoZin2, ouabain; baseline-ratio fluorescence slope, 10–20 s after thallium. thallium flux rate (normalised fluorescence) at 10 µM. hit rate 46% among 3,700. shares compounds with KCC2 mod;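 active = thallium flux rate significantly above the same plate's solvent-only control wells, beyond their mean plus 3 SD; inconclusive = the two replicate wells gave conflicting results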
# KCC2 ouabain = KCC2 (human) modulation, ouabain retest | shares compounds with KCC2 mod | HEK293-KCC2, thallium flux FluoZin2 fluorescence; bidirectional: low = inhibitor, high = activator | raw Tl+ flux slope (below DMSO = inhibition, above = activation) at 10 µM | hit rate 48% among 3,700 | AID 1717;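 active = thallium flux slope beyond 3 SD from same-plate DMSO control mean in most replicates, usually higher, sometimes lower; inconclusive = repeat tests gave conflicting results; inactive = no significant difference from controls in most replicates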;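 also: slope of initial-normalized fluorescence between seconds 10 and 20 after thallium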
# HEK293 Tl flux2 = counter-screen for KCC2 modulators: effect in parental HEK293 cells | shares compounds with KCC2 mod | thallium flux FluoZin-2 fluorescence slope | hit rate 33% among 3,700 | thallium flux slope at 10 µM;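 active = thallium flux slope above the same plate's solvent-control mean plus 3 SD in both duplicate wells; inconclusive = duplicate wells that disagreed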;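 also: run without ouabain in cells lacking the KCC2 cotransporter; slope of fluorescence scaled to its starting value between 10 and 20 s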
# Active calls of the source: *; ? = inconclusive; . = no result shown.
SMILES,EP2 antag,KCC2 mod,S1P3 antag,EP2 mod,KCC2 secondary,KCC2 bumet counter,KCC2 secondary2,HEK counter1,KCC2 ouabain,HEK293 Tl flux2
Cc1ccc2c(c1)c(N=NC(N)=S)c(O)n2Cc1ccccc1,6,4.3*,-3,-8,0.0051,0.0075*,0.03,0.011*,0.022,0.014*
Cn1c(O)c(C2=c3ccccc3=NC2=O)[nH]c1=S,8,27*,20,-8,0.015*,0.061*,0.032,0.031*,0.043*,0.014*
O=c1n(CCN2CCCCC2)c2cccnc2n1Cc1cccs1,.,.,.,-2,.,.,.,.,.,.
OC(CN1CCC(O)(c2ccc(F)cc2)CC1)c1ccc2c(c1)OCCCO2 (configuration not stated),2,.,.,-52,.,.,.,.,.,.
O=C(CSc1nnc(-c2ccncc2)n1C1CCCCC1)NC1CCCC1,18,.,.,8,.,.,.,.,.,.
COc1ccc2cc(C#N)c(SCC(=O)Nc3ccc(C)cc3)nc2c1,14,.,.,38,.,.,.,.,.,.
CCC1=NN2C(=N)/C(=C\c3cccn3-c3ccc(C)cc3C)C(=O)N=C2S1,9,8.6*,-15,-14,0.011,0.055*,0.035,0.02*,0.04*,?
O=C(NC(=S)N1CCN(C/C=C/c2ccccc2)CC1)c1ccc(Cl)nc1,2,68*,5,-3,0.0077,0.08*,0.063*,0.056*,0.067*,0.054*
COC(=O)C1=COC(C)C2CN3CCc4c([nH]c5ccccc45)C3CC12 (configuration not stated),17,-1.2,15,5,.,.,.,.,.,.
COc1ccc(CC(=O)Nc2ccc(-c3nc4cc(C)ccc4o3)c(O)c2)cc1OC,.,-5.4*,-80,40,0.017,0.0048,0.03,0.0074,0.017,0.01
N#CCCN(Cc1cccnc1)C(=S)NC(=O)c1ccc(S(=O)(=O)N2CCCC2)cc1,4,0.29,7,12,.,.,.,.,.,.
CCOc1ccccc1-n1nnnc1SCC(=O)N1CCCCC1,3,.,.,-78,.,.,.,.,.,.
O=C1NCC(O)=C1C=NCCO,15,.,.,1,0.0062,0.0051,0.031,0.0078,0.018,0.012
CC1(C(=O)Nc2ccccc2F)Cc2ccccc2C(=O)O1 (configuration not stated),1,.,.,-44,.,.,.,.,.,.
CCc1c(C)sc(NC(=O)c2cc(C(C)C)on2)c1C#N,3,7.3*,-10,-4,0.011,0.027*,0.039,?,0.031*,?
Cn1c(CSc2nc3ccccc3s2)nc2ccccc21,10,-4.4*,-4,-27,0.0059,0.0049,0.024*,0.007,?,0.01
CCOc1cc(C2C(C#N)=C(N)OC3=C2C(=O)CCC3)ccc1OCc1cccc(F)c1 (configuration not stated),16,.,.,38,.,.,.,.,.,.
CCn1c(SCC(=O)Nc2ccc(NC(=O)c3cccc(F)c3)cc2)nnc1-c1ccncc1,6,.,.,-35,.,.,.,.,.,.
CCOc1ccccc1NC(=O)CSc1nccn1-c1ccccc1,.,-4.8*,20,21,0.017,?,0.025*,0.0046*,0.013*,0.0071*
CC(=O)NCC12CC3CC(C1)CC(C(=O)O)(C3)C2,5,0.27,-8,27,.,.,.,.,.,.
CC(C)(C)c1cc(C(=O)NN)n(Cc2ccc(F)cc2)n1,2,0.18,5,-30,.,.,.,.,.,.
COc1cc(/C=C2/C(=O)NN(c3cccc(C)c3)C2=O)cc([N+](=O)[O-])c1O,2,-0.52,-18,26,.,.,.,.,.,.
O=C1Nc2ccc([N+](=O)[O-])cc2OC1CCN1CCN(Cc2ccccc2)CC1 (configuration not stated),6,-4.2*,-15,-32,0.01,0.0063,0.026*,0.0083,0.013*,0.011
CCc1ccc(NC(=O)CCn2c(=O)oc3ccccc32)cc1,7,.,-27,2,0.0072,0.004,0.028,0.0071,?,0.0095
C=CCn1c(Sc2ccccc2)nc2c1c(=O)[nH]c(=O)n2C,8,0.34,.,-33,.,.,.,.,.,.
SMILES,EP2 antag,KCC2 mod,S1P3 antag,EP2 mod,KCC2 secondary,KCC2 bumet counter,KCC2 secondary2,HEK counter1,KCC2 ouabain,HEK293 Tl flux2
O=C1NC(=S)SC1=C1CCCC1,10,18*,.,11,0.0066,0.028*,0.042*,0.029*,0.037*,0.032*
Cc1sc(-n2c(C)cc(/C=C3\SC(=S)NC3=O)c2C)c(C#N)c1C,16,9*,.,3,0.0063,0.016*,0.031,0.016*,?,?
Nc1ccc(C(=O)OCC(=O)N2CCc3ccccc3C2)cc1[N+](=O)[O-],9,-5.9*,6,-60,0.0057,0.0058,0.027*,?,0.012*,0.01
Nc1c(C(=O)O)sc2nc(-c3ccccc3)cc(-c3ccc(F)cc3)c12,12,-5.4*,-1,26,0.0089,0.012*,0.028,0.0069,0.012*,0.01
N#Cc1c(SCC(=O)O)nc(N2CCCCC2)c2c1CCCC2,10,-3.2*,.,45,0.012,0.0062,0.033,0.0064,0.02,0.011
COc1ccccc1CC(C)NC(=O)c1cc(-c2cccs2)no1 (configuration not stated),9,.,.,-43,.,.,.,.,.,.
O=C1NC2(CCN(C(=O)c3n[nH]c4c3CCCC4)CC2)Oc2ccccc21,1,.,.,-47,.,.,.,.,.,.
O=C(Nc1nnc(-c2ccccc2)o1)Nc1ccccc1Cl,.,20*,-9,2,?,0.032*,0.038,?,0.036*,?
CN(Cc1ccccc1)C(=S)NC(=O)c1ccccc1,-1,65*,8,-7,0.056*,0.16*,0.07*,0.085*,0.13*,0.036*
O=C(NCCc1c[nH]c2ccccc12)c1cc(S(=O)(=O)N2CCCCC2)ccc1N1CCOCC1,15,.,-18,5,0.0059,0.0046,?,0.0069,0.015*,0.012
COCCNC(=O)CN(c1cc(C(F)(F)F)ccc1Cl)S(C)(=O)=O,10,-4*,-41,20,0.0085,?,0.028,?,0.019,0.011
CSc1ncc(Cl)c(C(=O)Nc2cccc(C)c2)n1,11,-1.7,2,-2,.,.,.,.,.,.
COc1ccc(NC(=O)C2CCCN(S(=O)(=O)c3ccc(OC)cc3)C2)cc1 (configuration not stated),9,.,.,-34,.,.,.,.,.,.
